PINK1 modulator: PINK1 expression modulation | PINK1 immunofluorescence, high-content cytometry, 24 h | Potency, µM (highest dose often 76.6 µM), for the others: top-dose activation (PINK1 increase), most hits filed as activators | actives 0.2% (n = 410,000) | AID 624263; active = well fitted activation curve with a large enough effect; inconclusive = small, poorly fitted or top-dose-only effect; cell line not stated here; also: % of control where 0% means no effect; nearly all actives have a fitted effect of over 65% in size
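Compound titrations (5 concentrations, 24 h) on a stable cell line; DMSO and CCCP controls. Endpoint: fixed-cell PINK1 immunofluorescence with mitochondrial, cell and nuclear markers, scanned by microplate cytometer.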
KB-V1 MDR tox: kills drug-selected multidrug resistant KB-V1 cells. AID 1347076. KB-V1 MDR cells viability, CellTiter-Glo, 72 h. actives 3.4% (n = 400,000). Potency, µM (series often up to 46.1 µM), actives largely listed as cytotoxic; also: % is scaled to controls: 0 for no effect and ±100 for the full control effect; nearly all actives have a fitted effect of over 60% in size
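In this primary screen, KB-V1 cells overexpressing P-gp are incubated with library compounds (lowest to highest concentration) for 72 h at 37 degrees C before a luminescent ATP viability read.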
KB-3-1 tox: kills parental KB-3-1 adenocarcinoma cells; KB-3-1 viability, CellTiter-Glo ATP luminescence, 72 h; AID 1347075; Potency, µM (doses to about 46.1 µM), hits mostly cytotoxic; actives 1.4% (n = 400,000); also: % is scaled to controls: 0 for no effect and ±100 for the full control effect; nearly all actives have a fitted effect of over 60% in size
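Cells are dispensed, compounds pinned in, plates held at 37 °C for 72 h, then CellTiter-Glo is added and luminescence read after 10 minutes. Cell line: parental KB-3-1 in phenol-red-free DMEM, 10% FBS.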
SW480 rereplic: DNA re-replication induction in SW480 cells. SW480 DNA re-replication, Hoechst DNA content imaging, 48 h. Potency, µM (titrated, usually from 46.1 µM), inactives show at the top dose re-replication activation, hits mostly activators. actives 1.8% (n = 340,000). AID 624297; also: % of control where 0% means no effect; nearly all actives have a fitted effect of over 55% in size
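DNA re-replication was detected as more nuclei of elevated Hoechst intensity after 48 hr exposure to compound (23 nL pinned per well of 250 cells).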
MCF10A rereplic: DNA re-replication induction in MCF 10a cells; MCF 10A DNA re-replication, Hoechst nuclear intensity, 48 h; Potency, µM (highest dose often 46.1 µM), for the others: at the highest dose activity, positive = re-replication, hits mostly activators; AID 624296; actives 2.9% (n = 350,000); also: % of control where 0% means no effect; nearly all actives have a fitted effect of over 50% in size
* = called active by the depositor; i = inactive; ? = inconclusive; nt = no result shown; ! = repeats disagree; [ ] = dose if it differs, or a comment. An excerpt weighted towards active compounds, which were near 6.7% of everything screened. Unless noted, calls follow the shape of the dose curve; as a rule, active = well fitted curve in the direction sought with a large enough effect; inconclusive = small, poorly fitted or top-dose-only effect, or another doubt; inactive = no such curve, though single readings can be large; an effect the other way counts as inactive or inconclusive. Potency is read from the fitted curve at half-maximal effect.

SMILES	PINK1 modulator	KB-V1 MDR tox	KB-3-1 tox	SW480 rereplic	MCF10A rereplic
CC(=NNC(=S)N1CCCCC1)c1cccc(C)n1	-0.8%	?	0.231µM*	?	?
OC(c1cccc(Cl)c1)c1nc(-c2csc3ccccc23)cs1 (stereo not drawn)	1.1%	i	i	nt	nt
O=C(c1csnn1)N1CCC2(CCCN(C(c3ccccc3)c3ccccc3)C2)CC1	3.0%	nt	nt	nt	nt
Cc1c(NC(=O)/C(C#N)=C/c2ccc(-c3ccc(Cl)c(Cl)c3)o2)c(=O)n(-c2ccccc2)n1C	-1.7%	i	i	6.7%	5.0%
COc1cc(CNc2cccc3[nH]c(C(F)(F)F)nc23)cc(OC)c1	31.6µM*	i	?	-26.1%	?
Cc1cccc(N2CCN(C(=O)CCn3c(=S)[nH]c4cc5c(cc4c3=O)OCO5)CC2C)c1 (stereo not drawn)	-3.6%	10.3µM*	i	1.0%	?
CCN(CC)CCCNc1nc2ccccc2c2nc(-c3ccncc3)nn12	-2.1%	?	18.4µM*	?	?
CCOc1ccc(CC(=O)N/N=C(\C)c2cccnc2)cc1OCC	4.2%	i	i	1.9%	20.6µM*
COC(=O)c1ccc(CN2CCOc3ccc(CN4CCC(O)(c5cccnc5)CC4)cc3C2)cc1	0.1%	nt	nt	nt	nt
O=c1oc2ccccc2cc1-c1cn2cc(Cc3ccc(F)cc3)sc2n1	10.8%	i	0.581µM*	nt	nt
COc1ccc(CNC(=O)Cn2c(=O)oc3ccccc32)cc1OC	1.4%	i	i	-4.3%[9.22 µM]	-1.7%
O=c1[nH]c(=O)c2cc([N+](=O)[O-])cc([N+](=O)[O-])c2[nH]1	-1.5%	i	i	?	-16.8%
O=C(c1cn(-c2ccccc2)nc1-c1ccccc1)N1CCN(c2ccccn2)CC1	1.9%	20.6µM*	?	?	?
Nc1cnn(C2OC(CO)C(O)C2O)c(=O)n1 (stereo not drawn)	3.9%	4.11µM*	2.31µM*	-5.0%	1.0%
CCOC(=O)C1=C(c2ccccc2)NC(=S)NC1c1cccc([N+](=O)[O-])c1 (stereo not drawn)	4.6%	14.6µM*	i	-1.8%	11.1%
Cc1nc(-c2ccc(F)cc2)c(CC(=O)N(C)CC(=O)Nc2cccc(F)c2)s1	2.5%	i	i	nt	nt
Cc1ccccc1CSc1nc2ccsc2c(=O)n1CCC(C)C	0.1%	nt	nt	nt	nt
CC(=O)NNC(=O)CC(=O)Nc1nc(C23CC4CC(CC(C4)C2)C3)cs1	4.6%	i	i	-0.6%	?
Cn1c(=O)c(=O)n(C)c2cc([N+](=O)[O-])c(N3CCOCC3)cc21	1.0%	?	i	0.3%	2.6%
c1ccc(N2CCN(Cc3cnc(N4CCOCC4)s3)CC2)cc1	-0.7%	13µM*	i	2.8%	?
CN(C)CCCn1c(N)c(C#N)c2nc3ccccc3nc21	-1.8%	i	i	18.4µM*	18.4µM*
Cc1ccc(C(=O)OCC(=O)NC2CCCCCC2)c(C)c1	3.7%	i	i	-597.4%	7.0%
CC(C)(C)C(=O)Nc1nc2cc3c(cc2s1)OCO3	4.3%	i	i	3.26µM*	0.3%
COc1ccc(CN2CCN(c3ccccc3OC)CC2)cc1OC	2.6%	?	i	-17.1%	2.06µM*
O=S(=O)(NC(=S)c1ccccc1)c1ccccc1	-0.6%	i	?	-7.7%	0.9%
SMILES	PINK1 modulator	KB-V1 MDR tox	KB-3-1 tox	SW480 rereplic	MCF10A rereplic
CCC(C)(C)NC(=O)C(c1ccc(C)o1)N(Cc1ccc2c(c1)OCO2)C(=O)c1snc(C(N)=O)c1N (stereo not drawn)	15.6%	i	i	1.0%	?
c1ccc(OCCN2CCNCC2)cc1	2.1%	i	i	-5.7%	9.9%
CC(=O)Nc1ccc(OCC(O)CN2CCN(c3cc(Cl)ccc3C)CC2)cc1 (stereo not drawn)	-1.2%[38.3 µM]	4.11µM*	?	23.4%	?
Cc1ccccc1-c1nc2c(=O)n(C)c(=O)nc-2n(C)n1	-0.3%	?	2.06µM*	nt	nt
C1=Cc2ccccc2/C1=C\c1cc[cH-]c1.[Fe+2].c1cc[cH-]c1	0.1%	?	i	nt	nt
C[N+]1(C)CC(O)[C@H](C(=O)[O-])C1 (stereo partly drawn)	1.4%	nt	nt	nt	nt
Cc1ccccc1NC(=O)CN1C(=O)S/C(=C\c2ccc(-c3cccc(C(=O)O)c3C)o2)C1=O	-1.1%	i	i	15.0%	3.9%
Cc1[nH]nc2c1C(c1ccccn1)N(c1ccc(Br)cc1)C2=O (stereo not drawn)	2.7%[38.3 µM]	18.4µM*	i	-7.1%	-3.8%
Cc1cc(C(=O)NCCc2ccc(S(N)(=O)=O)cc2)no1	-1.9%	i	i	-20.5%	-17.2%
COc1ccc(-c2nn(-c3ccccc3)cc2/C=C/C(=O)N2CCN(c3ccccn3)CC2)cc1	-1.6%	14.6µM*	i	4.4%	11.6%
CCC(C)(C)n1nnnc1CN(Cc1ccc(Cl)cc1)Cc1ccco1	?	23.1µM*	20.6µM*	1.3%	?
Cc1cc(NC(=O)CSc2nnc(-c3ccoc3C)o2)no1	3.1%[38.3 µM]	i	i	20.6µM*	23.6%
CCc1ccccc1NC(=O)CSc1nc2n[nH]c(C)c2c(=N)n1-c1cccc(OC)c1	-5.5%[38.3 µM]	8.2µM*	i	18.3%	?
COCCn1c(=S)[nH]c2cc(C(=O)N3CC(C)CC(C)C3)ccc2c1=O (stereo not drawn)	-0.2%	i	i	-18.6%	10.8%
COc1cc2nc(C)sc2cc1SC	0.5%	i	i	-3.7%	1.0%
CCOC(=O)COc1ccc(Br)cc1/C=C\c1[nH]c(=O)[nH]c(=O)c1[N+](=O)[O-]	-3.0%	i	i	?	8.2µM*
CCCCc1ccc(NC(=S)Nc2ccc(Cl)c(S(=O)(=O)N(C)C)c2)cc1	?	23.1µM*	?	8.1%	?
COc1ccc(NC(=O)C2CCCN(S(=O)(=O)c3ccc(F)cc3)C2)cc1 (stereo not drawn)	-0.2%	i	i	nt	nt
Cc1ccc(S(=O)(=O)N(CC(=O)N/N=C/c2cccc(Cl)c2)c2cccc3cccnc23)cc1	4.3%	?	?	16.4µM*	?
CCOC(=O)C1(C)CCCN(C(=O)c2c(-c3ccccc3)noc2C)C1 (stereo not drawn)	-0.5%	i	i	nt	nt
CCOC(=O)c1c(-c2ccc(F)cc2)csc1NC(=O)c1c(-c2ccccc2)noc1C	?	?	i	?	?
